Drawing on PubChem BioAssay, this text covers composite z-score and z-score for 16 compounds.

SMILES strings stand for the structures.

Test [1] has as its system Human papillomavirus type 1a protein E7 (residues 44-93). As to the kind of experiment: HPV1a E7 fragment binders on microarrays, primary screen, biochemical, small-molecule microarray, residues 44-93, 635 nm fluorescence (AID 1108).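 Note: E7 fragment applied at 1 µg/mL in TBST for 1 h at 4 C; score combines spot fluorescence with its signal to noise ratio.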 The following applies: small-molecule microarray binding, fluorescence 635 nm; higher = more signal.
Test [2] can be described thus: modulators of HCV replicon luciferase signal, primary screen, HCV replication inhibitor project, Huh7 cells, luciferase reporter (AID 1109).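 Note: huh7 hepatoma cells harbouring a luciferase neomycin HCV replicon reporter; luciferase luminescence as measure of HCV replicon replication; test concentration not given here.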 The note with it: 48 h, higher = more signal. Background: In antiviral work, replicon cells carry a viral genome segment that copies itself.
The target of test [3] is Left-right determination factor 2 (Homo sapiens) (UniProt O00292). In words: LEFTY2 binders on small-molecule microarrays, primary screen, biochemical, small-molecule microarray, 635 nm fluorescence scan (AID 1110). The following applies: LEFTY2 binding, higher = more signal.
Test [4] concerns the target Calmodulin-1 (Homo sapiens) (UniProt P0DP23). As to the kind of experiment: CALM1 binders on microarrays, EGTA buffer, profiling panel, biochemical, small-molecule microarray, Cy5-labelled CALM1 (AID 1111).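 Note: labelled calmodulin applied in Tris saline Tween buffer holding calcium plus EGTA and DTT.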 The following applies: Cy5-CALM1 binding fluorescence, higher = more signal.
Test [5] shares this target. In words: calcium-bound CALM1 binders on microarrays, profiling panel, artefact control for SMM control-protein annotation, biochemical, small-molecule microarray, Cy5-labelled CALM1, plus calcium (AID 1112).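 Note: score merges spot fluorescence with signal to noise from triplicate slides.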 The note with it: Cy5-CALM1 binding fluorescence, higher = more signal.
Test [6] is described as follows: small-molecule microarray binders of probe aWnt5a, primary screen, biochemical, biotinylated probe, 635/667 nm fluorescence (AID 1113).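 Note: score merges 667 nm fluorescence intensity with signal-to-noise per printed feature.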 The note with it: higher = more signal.
Test [7] is described as follows: small-molecule microarray binders of probe aShh, primary screen, biochemical, biotinylated probe, 635/667 nm fluorescence (AID 1114).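 Note: probe is biotin-labelled aShh protein from a stem cell growth factor screen; measures binding of labelled protein to compounds printed on the slide; score merges feature fluorescence at 667 nm with signal-to-noise.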 The note with it: higher = more signal.
Test [8] is described as follows: small-molecule microarray binders of probe aNog, primary screen, biochemical, biotinylated probe, 635/667 nm fluorescence (AID 1115).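 Note: probe is biotinylated aNog protein used at 0.15 µg/mL for 1 h at 4 C; z-score combines 667 nm fluorescence of each spot with its signal to noise.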 The note with it: higher = more signal.
Test [9] addresses Torsin-1A-interacting protein 1 (Homo sapiens) (UniProt Q5JTV8). As to the kind of experiment: LAP1 binders from COS7 cell lysate, primary screen, small-molecule microarray, 635/667 nm fluorescence (AID 1116). The following applies: COS7-hLAP1 lysate binding, 635 nm fluorescence, higher = more signal.
Test [10] addresses Alpha-bungarotoxin (Bungarus multicinctus) (UniProt P60615). In words: alpha-bungarotoxin binders on microarray, profiling panel, artefact control for SMM control protein annotation, biochemical, small-molecule microarray, Alexa647 label, 635/667 nm fluorescence (AID 1117). The note with it: alpha-BTX-A647 binding fluorescence, higher = more signal.

Left-right determination factor 2 (Homo sapiens), sequence (O00292 whole entry, looked up): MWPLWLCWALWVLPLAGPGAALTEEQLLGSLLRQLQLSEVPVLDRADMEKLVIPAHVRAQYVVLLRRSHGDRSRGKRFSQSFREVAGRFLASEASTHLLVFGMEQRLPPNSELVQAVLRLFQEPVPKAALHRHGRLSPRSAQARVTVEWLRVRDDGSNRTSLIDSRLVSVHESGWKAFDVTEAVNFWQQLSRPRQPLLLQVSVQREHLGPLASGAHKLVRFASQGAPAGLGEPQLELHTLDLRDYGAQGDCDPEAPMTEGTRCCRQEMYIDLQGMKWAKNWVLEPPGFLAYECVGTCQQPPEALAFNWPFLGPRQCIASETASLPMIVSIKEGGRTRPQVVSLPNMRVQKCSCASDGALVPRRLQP
Alpha-bungarotoxin (Bungarus multicinctus), sequence (P60615 whole entry, looked up): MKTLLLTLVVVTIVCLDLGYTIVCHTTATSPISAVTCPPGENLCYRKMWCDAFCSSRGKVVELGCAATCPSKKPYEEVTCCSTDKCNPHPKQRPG
Torsin-1A-interacting protein 1 (Homo sapiens), sequence (Q5JTV8 whole entry, looked up): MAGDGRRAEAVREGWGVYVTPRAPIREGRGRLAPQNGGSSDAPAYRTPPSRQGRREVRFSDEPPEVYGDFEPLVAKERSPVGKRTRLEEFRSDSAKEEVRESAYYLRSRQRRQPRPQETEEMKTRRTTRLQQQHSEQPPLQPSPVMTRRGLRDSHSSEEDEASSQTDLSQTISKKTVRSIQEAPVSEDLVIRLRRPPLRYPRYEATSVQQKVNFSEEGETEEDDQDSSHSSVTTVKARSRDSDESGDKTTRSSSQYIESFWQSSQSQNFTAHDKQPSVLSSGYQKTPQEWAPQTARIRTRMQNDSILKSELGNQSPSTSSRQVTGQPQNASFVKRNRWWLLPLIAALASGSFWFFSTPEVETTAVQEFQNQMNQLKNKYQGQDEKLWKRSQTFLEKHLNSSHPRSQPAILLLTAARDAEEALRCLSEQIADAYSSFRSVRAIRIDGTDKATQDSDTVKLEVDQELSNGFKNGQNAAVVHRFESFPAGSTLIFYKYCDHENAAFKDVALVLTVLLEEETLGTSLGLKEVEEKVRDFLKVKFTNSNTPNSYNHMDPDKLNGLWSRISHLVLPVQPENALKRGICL

`NCCCCCNC(=O)[C@@H]1C[C@@H]2C(=O)NCC(=O)N2[C@@H]1c1cccc(OCCO)c1`: the composite z-score in test [1] is 1.2; in test [3] it was 0.79; in test [4] it was 0.885; in [5] it was 0.433; in test [6] it was -0.0202; in test [7], 0.412. Besides, the composite z-score in test [8] was determined as 0.217; in test [9], 0.513; in [10] it was 1.01. In addition, in [2], the z-score was -0.878.
For the compound `COCCOC(=O)N1C(=O)[C@@]2(c3cc(C#CC4=CCCCC4)ccc31)[C@H](c1ccccc1OCCO)N1[C@H](c3ccccc3)[C@H](c3ccccc3)OC(=O)[C@H]1[C@@H]2C(=O)N1CCCCCCC1`, the composite z-score is 1.38 in test [1]; 0.225 in [3]; -0.529 in test [4]; 0.258 in test [5]; -0.0327 in test [6]; -0.493 in [7]. For the same compound, the composite z-score was -0.345 in test [8], 1.08 in [9] and 0.973 in [10]. Further, the z-score in [2] is -2.94.
Regarding `C=CCN1C(=O)[C@@]2(O[C@@H](CCn3cc([C@H](O)c4ccccc4)nn3)[C@H]([Si](C)(C)c3ccc(OC)cc3)[C@H]2C)c2cc(N3CCC3=O)ccc21`, the composite z-score in [1] was 0.627; in [3] it was 0.225; in test [4], 0.249; in test [5] it was 0.294; in [6] it was -0.15; in [7], -0.138. Further, the composite z-score in test [8] was determined as 0.15; in [9], 0.116; in [10] it was 0.359. Further, the z-score in test [2] was -3.39.
Consider `C[C@@H]1NC(=O)[C@@]23C(=O)N[C@@H](Cc4ccccc4)C2[C@H](C)[C@@]2(C)O[C@H]2C3/C=C/C/C=C\CNC(=O)[C@@H]2CCCN2C1=O` (stereo not given in full), for which the composite z-score in test [1] is -0.496; in test [3], -0.301; in [4], -0.535; in [5], -0.556; in test [6], -0.196; in test [7], -0.0553. Besides, the values for the composite z-score in [8], in test [9] and in [10] were -0.122, -0.313 and -0.123, respectively. Moreover, the z-score in test [2] is 0.606.
Consider `O=C(CS)NCCCCCNC(=O)[C@@H]1C[C@@H]2C(=O)N3CCC[C@H]3C(=O)N2[C@@H]1c1cccc(OCCO)c1`, for which the composite z-score in test [1] was 1.42; in test [3] it was -0.429; in test [4], 1.39; in [5] it was -1.29; in [6], -0.073; in [7] it was -0.16. Moreover, the composite z-score in [8] was -0.565; in test [9], 1.76; in test [10], 1.14. For the same compound, in test [2], the z-score was -0.367.
Turning to `COCCOC(=O)N1C(=O)[C@@]2(c3cc(C#CCC(C(=O)OC)C(=O)OC)ccc31)[C@H](C(=O)N1CCc3cc(OC)c(OC)cc3C1)[C@H]1C(=O)O[C@H](c3ccccc3)[C@H](c3ccccc3)N1[C@@H]2c1ccc(OCCO)cc1`, the composite z-score in [1] is 1.39; in test [3], 0.608; in test [4] it was 0.756; in test [5], -0.551; in [6], -0.006; in test [7], -0.1. Also, the figures for the composite z-score in [8], in test [9] and in test [10] were -0.103, 0.0568 and 2.16, respectively. Besides, the z-score in [2] is -0.45.
On to `C=CCC(OC(C)=O)[C@@H]1[C@@H](N(Cc2ccc(-c3cccc(C(F)(F)F)c3)o2)C(=O)c2ccc(-c3ccccc3)cc2)c2cc(OCCCO)ccc2N1C(=O)c1ccc2ccccc2n1` (stereo not given in full), for which the composite z-score in [1] is -0.252; in [3], -0.122; in test [4], -0.227; in [5] it was 0.623; in test [6] it was 0.0437; in test [7] it was 0.112. Also, the composite z-score in test [8] is -0.139; in test [9], -0.2; in test [10], -0.386. The same compound gave a z-score in [2] of 0.177.
Turning to `CCCC[C@@H](O)C1=C(COc2ccccc2)C[C@H]2C(=O)N(C)C(=O)[C@H]2[C@H]1CO`, the composite z-score in test [1] is -1.05; in [3], -0.164; in test [4] it was -0.756; in test [5], -0.527; in [6], -0.195; in test [7] it was -0.2. Moreover, the results for the composite z-score in test [8], in test [9] and in test [10] were -0.519, -1 and -0.149, respectively. For the same compound, in [2], the z-score is -0.408.
Take `[N-]=[N+]=NCc1ccccc1[C@H]1OC(c2ccc(OCCCO)cc2)=N[C@@]1(CCS(=O)(=O)c1ccccc1)C(=O)N1CCCCC1`: the composite z-score is -0.695 in [1]; 0.651 in test [3]; 2.25 in test [4]; 0.735 in test [5]; 0.16 in test [6]; 0.385 in [7]. In addition, the figures for the composite z-score in [8], in test [9] and in test [10] were 1.15, 1.22 and 2.96, respectively. In addition, in test [2], the z-score is -1.11.
For the compound `COCCOC(=O)N1C(=O)[C@@]2(c3cc(C#CCCO)ccc31)[C@H](c1ccccc1OCCO)N1[C@H](c3ccccc3)[C@H](c3ccccc3)OC(=O)[C@H]1[C@@H]2C(=O)Nc1nc2ccccc2s1`, the composite z-score was 0.323 in test [1]; 0.558 in test [3]; 1.39 in test [4]; 0.704 in [5]; -0.0519 in [6]; 0.173 in test [7]. In addition, the composite z-score in [8] came to 0.429; in test [9] it was 1.62; in test [10], 2.29. Also, in [2], the z-score was -1.65.
As for `CN1C(=O)C2C=CC(C(O)c3cccc(O)c3)N(Nc3ccccc3)C2C1=O` (stereo not given), the composite z-score in [1] was -0.286; in test [3] it was 0.13; in test [4], -0.185; in [5], -0.09; in [6], 0.0597; in [7], 1.72. For the same compound, the composite z-score in test [8] came out at 0.582; in test [9], 0.203; in test [10], 0.041. The z-score in test [2] was found to be 0.359.
Take `COc1cccc(/C=C/C=O)c1`: the composite z-score was 0.105 in test [1]; 0.402 in test [3]; 0.0577 in test [4]; -0.363 in [5]; 0.185 in test [6]; 0.218 in test [7]. Besides, the composite z-score in test [8] is -0.354; in test [9], 0.185; in test [10] it was -0.124. For the same compound, in [2], the z-score was -0.56.
On to `CC(C)OC(=O)C=C1C[C@@H](c2ccc(C(F)(F)F)cc2)O[C@@H](c2ccc(C(F)(F)F)cc2)O1`, for which the composite z-score was 1.44 in [1]; -0.467 in test [3]; 0.808 in [4]; 0.776 in [5]; -0.0643 in [6]; 0.536 in test [7]. In addition, the composite z-score in test [8] is -0.261; in [9], 2.25; in test [10], 1.83. Further, in [2], the z-score was -0.512.
On to `Cc1ccc(S[C@]2(C(=O)NCC(F)(F)F)CC(=O)N(C3CCCCC3)[C@@H]2c2ccc(CO)cc2I)cc1`, for which the composite z-score in test [1] is 1.42; in test [3], 0.394; in test [4], 1.01; in test [5] it was -0.077; in test [6], -0.122; in [7] it was 0.184. Moreover, the composite z-score in test [8] is -0.422; in [9], 0.958; in test [10], 0.587. For the same compound, in test [2], the z-score is -2.3.
Consider `COc1ccc([Si](C)(C)[C@@H]2[C@@H](CC(=O)N(CCO)Cc3ccccc3)O[C@]3(C(=O)N(Cc4cccc(N5C(=O)c6cccc7cccc5c67)c4)c4ccccc43)[C@H]2C)cc1`, for which the composite z-score in test [1] was -0.726; in test [3] it was 0.882; in test [4], 0.222; in test [5], 0.234; in test [6], -0.1; in test [7], -0.209. Moreover, the figures for the composite z-score in [8], in [9] and in test [10] were -0.424, 0.566 and 0.389, respectively. In test [2], the z-score was -3.94.
As for `O=C1OCC=C[C@H]2OC34C=CCN(Cc5ccccc5)C(=O)[C@H]3N(CCCCCCO)C(=O)[C@@H]4[C@@H]12` (stereo not given in full), the composite z-score is -1.08 in [1]; -1.19 in test [3]; -0.274 in [4]; 0.466 in [5]; -0.161 in test [6]; -0.0396 in test [7]. Also, the figures for the composite z-score in test [8], in [9] and in test [10] were -0.302, 2.46 and -0.367, respectively. In [2], the z-score worked out at 0.141.
